Rows were chosen to be rich in hits. Some 1.7% of all compounds tested hit in one or more screens of this group.
Fh CTSL1 inh = counter-screen for PFM18AAP inhibitors: inhibitors of F. hepatica cathepsin L1; recombinant F. hepatica cathepsin L1, Z-Leu-Arg-MCA fluorescence; inhibition, % at 5.96 µM; 300,000 tested, 0.49% active;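 active = inhibition above the mean of all tested compounds plus 3 SD, set per screening campaign, cut at about 17% in these data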
HDAC3 inh = inhibitors of human histone deacetylase 3; O15379; recombinant HDAC3, fluorogenic peptide/trypsin coupled, fluorescence; inhibition, % at 8.3 µM; 320,000 tested, 0.15% active; AID 2718; in the data active = inhibition above about 26%, passing the limit was not always enough
HTR2A ag = activates the mouse 5-HT2A serotonin receptor; CHO-K1 mHTR2A beta-arrestin complementation, luminescence; percent of 30 µM serotonin response; AID 624169; 360,000 tested, 0.66% active; activation, % at 7.6 µM; P35363;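 active = activation above a run cutoff, the mean activation of all tested compounds plus 3 SD, cut at about 14% in these data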
LANA-H2A inh = blocks KSHV LANA binding to histone H2A/H2B; inhibition, % (concentration not given with the values); cell-free LANA-H2A/H2B peptide, fluorescence polarization; AID 2629; 320,000 tested, 0.6% active; Q9QR71; in the data active = inhibition mostly above about 10%, no sharp cut-off; inactive = mostly below about 6.7%
MOR ag counter = OPRM1 agonism in mouse HTR2A counterscreen | activation, % at 9.3 µM | U2OS OPRM1 beta-arrestin PathHunter, luminescence; DMSO 0%, DAMGO 9.3 µM 100% | 2,300 tested, 5.3% active | shares compounds with HTR2A ag;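 active = mean activation above the mean of DMSO-only wells plus 3 SD, cut at about 0.5% in these data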
Target sequence (P35372 whole entry, looked up): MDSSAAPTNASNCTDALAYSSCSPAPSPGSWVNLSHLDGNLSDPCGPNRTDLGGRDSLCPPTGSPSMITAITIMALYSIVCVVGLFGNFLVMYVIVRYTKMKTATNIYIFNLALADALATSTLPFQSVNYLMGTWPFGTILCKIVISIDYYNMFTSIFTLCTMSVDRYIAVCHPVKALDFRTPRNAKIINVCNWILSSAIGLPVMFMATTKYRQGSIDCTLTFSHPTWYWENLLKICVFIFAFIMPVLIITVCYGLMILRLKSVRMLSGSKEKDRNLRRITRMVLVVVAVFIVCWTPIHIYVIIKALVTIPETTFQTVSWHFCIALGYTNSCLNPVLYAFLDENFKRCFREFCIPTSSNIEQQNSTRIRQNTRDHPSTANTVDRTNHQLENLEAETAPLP
HTR2A ag conf = confirmation of mouse HTR2A serotonin receptor agonists | shares compounds with HTR2A ag | CHO-K1 PathHunter beta-arrestin recruitment, luminescence; DMSO 0%, 30 µM serotonin 100% | activation, % at 7.6 µM | 2,300 tested, 19% active | AID 624381;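 active = mean activation across triplicates above the hit threshold derived in the original primary screen, cut at about 15% in these data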
Large screens that a line does not name were inactive (follow-up assays come after a bar, where shown).

Nc1ncnc2c1ncn2[C@@H]1O[C@H](C(=O)NS(=O)(=O)c2cccs2)[C@@H](O)[C@H]1O	none (no result: Fh CTSL1 inh, HDAC3 inh, LANA-H2A inh)
O=C(Nc1cccc(O)c1)c1cc(-c2ccccc2Cl)on1	none
COc1ccccc1CN1CCN(C(=O)c2ccco2)CC1	HTR2A ag 30 | MOR ag counter inactive | HTR2A ag conf 92
COc1cccc(CN2CCN(c3ncccn3)CC2)c1	HTR2A ag 36 | MOR ag counter inactive | HTR2A ag conf 113
O=C(Cc1ccc(NC(=O)C2CCCN(C(=O)C3CC3)C2)cc1)Nc1cccc(C(=O)N2CCCC2)c1 (configuration not stated)	HTR2A ag 15 (no result: Fh CTSL1 inh, HDAC3 inh, LANA-H2A inh) | MOR ag counter inactive | HTR2A ag conf inactive
Cc1ccc(NC(=O)CCC(=O)c2ccc(Cl)s2)nc1	none (no result: Fh CTSL1 inh, LANA-H2A inh)
Cc1ccc(-c2ccnc(=S)[nH]2)cc1	HTR2A ag 15 | MOR ag counter inactive | HTR2A ag conf inactive
CCc1nc2c(OCc3cccc(Cl)c3)cccn2c1N(C)C(=O)c1ccc(OC)cc1	none (no result: Fh CTSL1 inh, HDAC3 inh, LANA-H2A inh)
CCN(CC(=O)NCc1cccs1)C(=O)c1ccc(-c2cccc(C(F)(F)F)c2)o1	none (no result: HDAC3 inh)
COc1ccc(N2C(=O)CSC23C(=O)N(CC(=O)NC2CCCC2)c2ccccc23)cc1 (configuration not stated)	none
Cc1ccc(-c2[nH]n3c(=O)c4c(nc3c2C)CCCC4)cc1	HDAC3 inh inconclusive
CCN(CC)C(=O)Nc1ccc(Br)cc1	HTR2A ag 23 | MOR ag counter inactive | HTR2A ag conf inactive
COc1ccc(C(CNC(=O)c2nn(-c3ccccc3)c(=O)c3ccccc23)N2CCOCC2)cc1 (configuration not stated)	none (no result: Fh CTSL1 inh, HDAC3 inh, LANA-H2A inh)
Cc1ccc(C)c(NC2=C(Cl)C(=O)OC2OC(=O)c2ccco2)c1 (configuration not stated)	none
Cc1ccc(C(=O)OCC(=O)NC(C)C)cc1S(=O)(=O)N1CCOCC1	none
Cc1cccc(NS(=O)(=O)c2ccc(NC(=O)N3CCCCC3)cc2)c1	HTR2A ag 15 | MOR ag counter inactive | HTR2A ag conf inactive
O=C(CCCOc1ccccc1)Nc1ccc(Cl)c(S(=O)(=O)N2CCOCC2)c1	none (no result: Fh CTSL1 inh)
Cc1ccc(Cn2c(=O)n(CCC(=O)NCc3ccc4c(c3)OCO4)c(=O)c3ccccc32)cc1	none
CC1(C)N=C(N)N=C(N)N1c1ccc(F)cc1F	none
CCN(CC)S(=O)(=O)c1cc(NC(=O)C(C)N2CCN(c3ccccn3)CC2)ccc1C (configuration not stated)	none
CSc1ccc(CN2CCC(C)(Oc3cccc(Cl)c3)C2)cc1 (configuration not stated)	none (no result: Fh CTSL1 inh, HDAC3 inh, LANA-H2A inh)
Cc1ccccc1NC(=O)c1cccc(NC(=O)c2ccco2)c1	HTR2A ag 15 | MOR ag counter inactive | HTR2A ag conf inactive
CSc1ccccc1C(=O)N1CCC(CCC(=O)NC2CC2)CC1	HTR2A ag 15 | MOR ag counter inactive | HTR2A ag conf inactive
COCCCNC(=O)c1csc([C@H]2C[C@H](O)[C@@H](CO)O2)n1	HTR2A ag 19 (no result: Fh CTSL1 inh, HDAC3 inh, LANA-H2A inh) | MOR ag counter inactive | HTR2A ag conf inactive
Cc1[nH]n(-c2ccccc2)c(=O)c1N=Nc1ccccc1C(=O)O	HTR2A ag 18 | MOR ag counter inactive | HTR2A ag conf inactive
COc1ccc(/C(O)=C2/C(=O)C(=O)N(CCCN3CCOCC3)C2c2ccc(C(C)C)cc2)cc1 (configuration not stated)	HTR2A ag 15 (no result: Fh CTSL1 inh) | MOR ag counter inactive | HTR2A ag conf inactive
Cc1ccc(-c2ccc(/C=N/NC(N)=S)o2)cc1	none
COCCNc1nc(-c2cc(-c3ccc(Cl)cc3)on2)cc(C(C)C)n1	HTR2A ag 16 | MOR ag counter inactive | HTR2A ag conf inactive
CN(C)S(=O)(=O)c1cc(NC(=O)CN2CCN(c3ccccc3)CC2)ccc1Cl	HTR2A ag 18 | MOR ag counter inactive | HTR2A ag conf 45
Cc1cccc(C(CC(=O)N2CCCCC2)c2ccccc2)c1O (configuration not stated)	none
Cc1cccc(OCCCC(=O)NC(C)C)c1	none
Cc1ccc(CNS(=O)(=O)c2ccc([N+](=O)[O-])cc2)cc1	none
O=C(Nc1cnc2ccccn2c1=O)c1ccc(F)cc1	HTR2A ag 17 | MOR ag counter inactive | HTR2A ag conf inactive
CCN(CC)CCn1c(NC(=O)c2ccc(Cl)cc2)nc2ccccc21	HTR2A ag 18 | HTR2A ag conf inactive
O=C(Nc1ccc(Oc2ccccc2)cc1)c1csc([C@@H]2O[C@H](CO)[C@H](O)[C@H](O)[C@H]2O)n1	none (no result: Fh CTSL1 inh, HDAC3 inh, LANA-H2A inh)
COC(=O)CN1C(=O)[C@H]2[C@@H](/C=C/c3ccccc3)N3C(=O)CN(Cc4ccccc4)C(=O)[C@@]3(C)[C@H]2C1=O	none
COc1ccc(-c2noc(N3CCC(C(=O)Nc4cc(OC)c(OC)c(OC)c4)CC3)n2)cc1	none
O=C(O)c1nn(CC(=O)N2CCN(c3ncc(C(F)(F)F)cc3Cl)CC2)c(=O)c2ccccc12	none
CCC1CCCCN1Cc1nc2c(c(=O)n(C)c(=O)n2C)n1CCC(C)C (configuration not stated)	HTR2A ag 20 | MOR ag counter inactive | HTR2A ag conf inactive
O=C(CSc1n[nH]c(-c2ccccn2)n1)Nc1ccccc1	HTR2A ag 15 | MOR ag counter inactive | HTR2A ag conf inactive
COc1ccc(CCNC(=O)c2c(Cl)ccc(Cl)c2OC)cc1OC	HTR2A ag 31 | MOR ag counter inactive | HTR2A ag conf inactive
CC(C)(C)Nc1nc2ccc([N+](=O)[O-])cc2o1	HTR2A ag 15 | MOR ag counter inactive | HTR2A ag conf inactive
CCc1ccc2c(c1)C(=O)C(=O)N2CCS(=O)(=O)c1ccccc1	HTR2A ag 21 | MOR ag counter inactive | HTR2A ag conf inactive
Cc1c(-c2ccccc2)[nH]n2c(=O)c3c(nc12)CCCC3	HTR2A ag 44 | MOR ag counter inactive | HTR2A ag conf 15
CC(=O)c1cccc(S(=O)(=O)N2CCC(C(=O)Nc3cccc(C(=O)NC4CC4)c3)CC2)c1	none (no result: Fh CTSL1 inh)
Cn1c(CO)cnc1S(=O)(=O)Cc1c(Cl)cccc1Cl	none
